The sample as a whole holds a higher share of hits than the screen did.
TbREL1 inh: TbREL1 inhibition, primary screen; AID 1117264; inhibition, % at 9.66 µM; P86926; TbREL1 RNA ligation, FRET fluorescence; hit rate 0.49% among 89,000;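 active means inhibition above the mean inhibition across all screened compounds plus 3 SD, cut at about 11% in these data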
Target sequence (P86926 whole entry, looked up): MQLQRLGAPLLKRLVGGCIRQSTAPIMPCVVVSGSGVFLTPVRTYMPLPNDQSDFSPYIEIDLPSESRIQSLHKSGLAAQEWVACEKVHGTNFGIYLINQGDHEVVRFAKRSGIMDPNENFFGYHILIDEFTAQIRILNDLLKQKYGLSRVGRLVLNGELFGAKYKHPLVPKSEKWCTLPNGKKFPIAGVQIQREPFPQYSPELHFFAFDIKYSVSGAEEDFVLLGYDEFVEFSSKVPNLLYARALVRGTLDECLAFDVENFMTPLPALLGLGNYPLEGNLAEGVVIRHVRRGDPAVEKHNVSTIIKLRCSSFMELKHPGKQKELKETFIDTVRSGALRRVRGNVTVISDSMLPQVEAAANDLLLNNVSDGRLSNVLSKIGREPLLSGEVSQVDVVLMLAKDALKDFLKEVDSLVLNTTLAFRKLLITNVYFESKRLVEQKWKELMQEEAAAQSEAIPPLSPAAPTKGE
Numbers stand for hits; . = inactive.

SMILES | TbREL1 inh
COc1ccc(Cn2c(C)nc3c(c2=O)c2nc4ccccc4nc2n3Cc2ccco2)cc1 | 11
CCN(Cc1ccccc1)S(=O)(=O)c1ccc(C(=O)N(CCCN(C)C)c2nc3ccc(F)cc3s2)cc1 | .
O=C1CC(=O)N(Cc2ccco2)C(=O)N1 | 70
Brc1ccc(CSc2nnc(SCc3ccccc3)s2)cc1 | .
Cc1ccccc1OCC(O)CNC1CCC(NCC(O)COc2ccccc2C)CC1 (stereo unspecified) | 17
COc1cccc2cc(C(=O)N3CCN(c4ccccc4F)CC3)c(=O)oc12 | .
Oc1cccc(C=NCc2ccccc2)c1O | 12
CN1CCC(N[C@@H](Cc2c[nH]c3ccccc23)C(=O)NCC(c2ccccc2)c2ccccc2)(C(=O)NC2CCCCC2)CC1 | .
Cn1c(=O)c(=O)n(C)c2cc(S(=O)(=O)N3CCN(Cc4ccc(F)cc4)CC3)ccc21 | .
COc1cccc(/C=N/NC(=O)CNC(=O)CCc2ccccc2)c1O | .
CN(Cc1ccccc1F)C(=O)Cn1c(-c2cncs2)nc2ccccc21 | .
O=c1cc(-c2ccc(O)c(O)c2)oc2cc(O)c([C@@H]3O[C@H](CO)[C@@H](O)[C@H](O)[C@H]3O)c(O)c12 | 48
CCCCCCCCCn1cc(C(C)=O)c(=O)[nH]c1=O | 19
N#Cc1c(Cl)c(Cl)c2nnc(-c3ccc(Br)cc3)n2c1Cl | 16
CCCC1CCC2(CC1)CCC2OC(=S)Nc1ccc(Br)cc1 (stereo unspecified) | .
O=C(N[C@H](C(=O)N1CCC[C@H]1C(=O)NC1CCCC1)C1CCCCC1)c1ccccc1 | .
Oc1ccc(CNc2cccc(F)c2)c2cccnc12 | .
NS(=O)(=O)c1ccc(NC(=O)c2cc(=O)c3ccccc3o2)cc1 | .
COc1ccc2cc3cc(C(=O)Nc4ccc(F)cc4)sc3nc2c1 | .
Cc1ccc(S(=O)(=O)NCC2Cc3ccccc3N2S(=O)(=O)c2ccc(C)cc2)cc1 (stereo unspecified) | .
CCCNC(=O)C1(C)CCN(Cc2csc3ccccc23)C1 (stereo unspecified) | .
CCCN1CCCCC(NC(=O)c2cccs2)C1=O (stereo unspecified) | .
O=C(Nc1ccc(F)cc1)Nc1nc2ncccn2c1-c1ccc(F)cc1 | .
CC(C)C[C@H](NC1(C(=O)NC2CCCCC2)CCCCC1)C(=O)NCC(c1ccccc1)c1ccccc1 | .
Cc1onc(-c2ccccc2Cl)c1C(=O)N1CCCCC1 | .
SMILES | TbREL1 inh
COc1ccc(NC(=O)CSc2nc(C)cc(=O)[nH]2)cc1OC | .
C=CCNC(=O)C1CCN(c2cncnc2)CC1 | .
COC(=O)[C@]12C[C@H](CC(=O)NCc3cccc4ccccc34)C(=O)N(Cc3cccc4ccccc34)C1=C[C@H](C1CCCC1)O[C@@H]2C | .
COc1ccc(CN(C)CCc2ccccn2)c(OC)c1OC | 18
C#CCOCCOCCOCCNc1nc(N2CCOCC2)nc(N2CCN(C(=O)CCCCCCCCCCNC(=O)[C@@H]([C@H](C)CC)n3cc(CCCCCN)nn3)CC2)n1 | 13
C[C@@H]1CN(C(=O)OC(C)(C)C)CCN1c1ccc(Br)c(C#N)c1 | .
Cc1ccc(-n2nnnc2SCC(=O)c2c(N)n(C3CC3)c(=O)[nH]c2=O)cc1 | .
Cc1ccccc1NC(=O)CN1C(=O)CCSc2ccccc21 | .
COC(=O)[C@]12C[C@H](CC(=O)NCc3ccc(C)o3)C(=O)N(Cc3ccc(Cl)cc3Cl)C1=C[C@H](C(C)C)O[C@@H]2C1CC1 | .
Cc1cc(NS(=O)(=O)c2ccc(NC(=O)CSc3nnc(-c4ccc(Cl)cc4)n3Cc3ccco3)cc2)nc(C)n1 | .
COc1ccc(-c2c[n+](CC(=O)OC3CC(C)CCC3C(C)C)c3n2CCC3)cc1 (stereo unspecified) | 15
CC(CNC(=O)[C@H]1O[C@@H](n2cnc3c(=O)[nH]c(N)nc32)[C@H](O)[C@@H]1O)c1ccccc1 (stereo partly specified) | .
CC(C)CCNC(=O)C1CCCN(C(=O)c2ccc3c(c2)NC(=O)CS3)C1 (stereo unspecified) | .
Cn1cc(C(=O)N/N=C/C(Br)=C\c2ccccc2)ccc1=O | .
O=C(NCc1ccco1)OC1CCC12CCC(c1ccccc1)CC2 (stereo unspecified) | .
COc1cc2ccc(=O)oc2c(O[C@@H]2O[C@H](CO)[C@@H](O)[C@H](O)[C@H]2O)c1O | .
CCCCOc1ccc(C(=O)NC2CCCCN(C)C2=O)cc1 (stereo unspecified) | .
O=S(=O)(c1ccc(Br)s1)N1CCC(c2nc3ccccc3o2)CC1 | .
O=C(N/C(=N\O)c1ccccc1)Nc1ccc(Cl)cc1 | .
Cc1occc1C(=O)N/N=C/C(Br)=C/c1ccccc1 | 11
O=C1C2C(C(=O)N1Cc1ccco1)C1C=CC2C12CC2 (stereo unspecified) | .
Nc1ccccc1SCc1cn2cccnc2n1 | .
COc1ccc2c(=O)c3c(=O)n(Cc4ccco4)c(-c4ccccc4)nc3oc2c1 | .
CCOc1ccc(C(=O)O)cc1OC | .
CCC(=O)N1CCCC(C(=O)Nc2nc3ccccc3[nH]2)CC1 (stereo unspecified) | .
SMILES | TbREL1 inh
Oc1ccc(CCc2c(F)cccc2F)c2cccnc12 | .
CCCCC(=O)N[C@H]1CC[C@@]23CCCN2C(=O)CCC[C@H]3[C@H]1CCC | .
COC(=O)[C@]12CCCCC=C1N(Cc1ccc(Cl)cc1Cl)C(=O)[C@H](CC(=O)N1CCC(c3ccccc3)CC1)C2 | .
Cc1c(NC(=O)CN2C(=O)c3ccc([N+](=O)[O-])cc3C2=O)c(=O)n(-c2ccccc2)n1C | .
C#CCNC(=O)C[C@@H]1C[C@]2(C(=O)OCC)CCC3=C2N(CCC3)C1=O | .
COc1cc(C(=O)N2CCN(S(=O)(=O)c3cc(C)ccc3C)CC2)ccc1OCC(=O)N1CCOCC1 | .
O=C(Nc1ccc(F)cc1)OCc1cn(Cc2ccccc2)nn1 | .
CN(Cc1ccccc1)S(=O)(=O)c1cccc(C(=O)OCc2ccccc2)c1 | .
CC(C)(C)NC(=O)C1C(c2ccccc2)=Nc2ccccc2N1C(=O)c1ccc(C(F)(F)F)cc1 (stereo unspecified) | .
Cc1ccc(C)c(NC(=O)CN(C)C(=O)c2ccc3c(=O)n4c(nc3c2)CCC4)c1 | .
CCC[C@H]1[C@@H](OC(=O)NCc2cccc(C(F)(F)F)c2)CC[C@@]23CCCN2C(=O)CCC[C@@H]13 | .
Cc1cc2nc(-c3ccc(Cl)cc3)c(Cc3ccsc3)n2c(C)c1Br | .
CCCC1S/C(=N/N=C/c2ccco2)NC1=O (stereo unspecified) | .
O=C(O)c1cc(N2N=C(C(F)(F)F)/C(=C/C=C/c3ccco3)C2=O)ccc1Cl | 98
Cc1ccc(C)c(NC(=O)CN(C)C(=O)c2ccc(Cl)nc2)c1 | 11
COC(=O)[C@@]12CCCCC3=C1N(CCC3)C(=O)[C@H]2CC(=O)NCC12CC3CC(CC(C3)C1)C2 | .
CC(C)CCOc1ccc(-c2c(=O)n(OCc3ccc([N+](=O)[O-])cc3)c3ccccc3[n+]2[O-])cc1 | .
O=C(Cn1nnc(-c2ccncc2)n1)Nc1ccc(Oc2ccccc2)cc1 | .
O=C(Nc1cccc(F)c1)OCCN1CCCC12CCC(c1ccccc1)CC2 (stereo unspecified) | .
O=C(Nc1cccc(Cl)c1)NC1CCCCC1 | .
COc1ccc(Cn2c(C)nc3c(c(=O)c4ccccc4n3C)c2=O)cc1 | .
CCCOC(=O)c1ccc(O)c(OC)c1 | .
CCOC(=O)[C@@]12CCC3=C1N(CCC3)C(=O)[C@H](CC(=O)N1CCOCC1)C2 | .
O=C(CSc1nnc(-c2ccccc2)n1-c1ccc(Cl)cc1)c1ccccc1Br | .
O=c1cc(N2CCN(c3cccc(C(F)(F)F)c3)CC2)[nH]c(=O)n1-c1ccccc1 | .
